# Source: PubChem BioAssay AID1852 (Sanford-Burnham Center for Chemical Genomics, 2009)
# Hit rate of the full screen: of about 2,500 compounds, about 1,100 (44%) were called active. The set was probably picked from earlier hits. The list shows a part of the results. Unmarked numbers belong to inactive results.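 How the source made its calls: active means inhibition above 50% at 4 µM in the single-point screen; inactive means inhibition of 50% or less.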
# Assay: TNF-a-driven NF-kB reporter inhibitors, primary screen, selectivity assay for NOD1/NOD2 signaling inhibitor project, cell-based, HEK293T NF-kB-Luc, luminescence (AID 1852)
# Details: TNF-a induced, 14 h, at 4 µM, stronger effect = higher value
row,Compound,inhibition
1,C=CC[n+]1ccc(/C=C2\C=Cc3cc(C)ccc3N2CC)c2ccccc21,84.9% (active)
2,CC(=O)c1cccc(Nc2ncnc3ccc(Br)cc23)c1,60.8% (active)
3,COc1cc(CNc2ccc3[nH]c(=O)[nH]c3c2)cc(Br)c1OCc1ccc(F)cc1,47.6%
4,C/C(=N\NC(=O)c1cc2ccccc2cc1O)c1ccccn1,-5.1%
5,CC(=O)Nc1ccc2nc(NC(=O)c3ccc([N+](=O)[O-])s3)sc2c1,19.3%
6,CCN(CC)S(=O)(=O)c1ccc(Oc2ccc(S(=O)(=O)N(CC)CC)cc2)cc1,70.1% (active)
7,Cc1ccc(-c2n[nH]c(=S)n2/N=C/c2ccncc2)cc1,4.6%
8,Cc1cc(NC(=O)c2cccs2)n(-c2nc3ccccc3[nH]2)n1,35.4%
9,Cc1nn(C(C)(C)C)c(C)c1/C=N/OC(=O)Nc1ccc(Cl)cc1,71.3% (active)
10,COc1ccccc1N1CCN(c2ncc(C(=O)N3CCN(c4cccc(Cl)c4)CC3)c3ccccc23)CC1,21.9%
11,N#CC1=C(N)C(C#N)(C#N)C(c2cccnc2)C2CC(c3ccccc3)CC=C12 (stereo not drawn),83.6% (active)
12,CC(=O)c1c(C)[nH]c(C(=O)Nc2nc(-c3ccc(-c4ccccc4)cc3)cs2)c1C,-7.7%
13,CCOC(=O)c1cnn(Cc2cccc(Cl)c2)c1C,-4.9%
14,COc1ccc(-c2csc3ncnc(NCCCO)c23)cc1,60.7% (active)
15,COc1cccc(C(=O)Nc2ccc(Oc3cccc(C(F)(F)F)c3)nc2)c1,53.3% (active)
16,O=C(N/N=C(\c1ccccc1)c1cccnc1)c1cccc(F)c1,102% (active)
17,O=[N+]([O-])c1ccc(O)c(/C=N/Nc2ccccc2[N+](=O)[O-])c1,69.5% (active)
18,COCCN1CCN(C(=O)c2ccc3nc(Cc4ccc(OC)c(OC)c4)oc3c2)CC1,8.5%
19,Cc1nc2c(-c3ccc(Cl)cc3)cnn2c(N)c1-c1ccc(F)cc1,-246%
20,Cc1cc(C)nc(Sc2ccc([N+](=O)[O-])cc2[N+](=O)[O-])n1,-34.5%
21,O=C(c1cnn(C(=O)c2ccc(O)cc2)c1)c1ccccc1O,9.9%
22,Cc1ccccc1CN(CC(=O)Nc1cccc([N+](=O)[O-])c1)S(=O)(=O)c1ccc(Cl)cc1,-15.8%
23,CCCCCCCCCCn1c2c(c(=N)c3c1CCC3)CCC2,78.4% (active)
24,CCOC(=O)C(=Cc1ccc(-n2cncn2)cc1)C(=O)OCC,27%

row,Compound,inhibition
1,C[C@@H](C(=O)Nc1ccc2ccccc2c1)[C@@H]1C[C@@]1(C)[C@@H](NC(=O)c1cccnc1)c1ccccc1,11%
2,C/C(=N\NC(=O)c1nnn(-c2nonc2N)c1CN1CCCCC1)c1ccccc1O,64.6% (active)
3,O=C(N/C(=C/c1ccc([N+](=O)[O-])cc1)C(=O)N1CCOCC1)c1ccco1,14%
4,COC(=O)c1cccc2c1-c1ccccc1/C2=N/O,67.3% (active)
5,COc1ccc(NC(=O)c2cc(N3C(=O)C4C5CCC(C5)C4C3=O)ccc2Cl)c(OC)c1 (stereo not drawn),30.6%
6,O=S(=O)(c1ccc2c(c1)OCCO2)N1CCN(c2ncnc3sccc23)CC1,53.4% (active)
7,CC1Cc2ccccc2N1C(=S)NC(=O)c1cccc(Br)c1 (stereo not drawn),103% (active)
8,Cc1cccc(-n2c(SCC(=O)N3CCC(C(=O)O)CC3)nc3ccccc3c2=O)c1C,74.3% (active)
9,Clc1cccc(Cl)c1CON/C=N/c1ncnc2sccc12,15.1%
10,CCN(c1ccccc1)S(=O)(=O)c1ccc(NC(=S)NC(=O)c2cccs2)cc1,43.4%
11,O=C(N/N=C/c1ccc([N+](=O)[O-])o1)c1cc2ccccc2o1,52.9% (active)
12,C/C(=N\NC(=O)C(c1ccccc1)c1ccccc1)c1ccccn1,103% (active)
13,COc1ccc(NS(=O)(=O)c2ccc3oc(SC(C)C(N)=O)nc3c2)cc1 (stereo not drawn),2.2%
14,O=C(CN1CCN(c2ccccn2)CC1)Nc1cccc(Br)c1,13.8%
15,CC1=CC(C)(C)Nc2ccc(OC(=O)C(C)N3C(=O)c4ccccc4C3=O)cc21 (stereo not drawn),40.1%
16,CC(=O)Nc1ccc(N/C=C/C(=O)c2ccc(C)cc2)cc1,-16.4%
17,O=C(CCC(=O)N1CCOc2ccccc21)NCc1ccccn1,18.7%
18,Oc1ccc(N=Nc2ccc3c(c2)OCCO3)c2cccnc12,39.5%
19,O=C(NC1CCCCC1)C(c1cccnc1)N(C(=O)CCl)c1ccc(F)cc1 (stereo not drawn),69.8% (active)
20,CC1C/C(=C/c2ccccn2)C(=O)/C(=C/c2ccccn2)C1 (stereo not drawn),96.2% (active)
21,CCOc1ccccc1NC(=O)Nc1ccc(Cl)cc1,-53%
22,Cc1ccc(-n2ncc3c2CCCC3NC(=O)c2cnccn2)cc1C (stereo not drawn),37.7%
23,O=c1c2ccccc2nc(/C=C/c2cc(Br)ccc2O)n1CCCO,59% (active)
24,NC(=O)C1CCN(c2ccc(S(=O)(=O)N3CCC(Cc4ccccc4)CC3)cn2)CC1,32.5%

row,Compound,inhibition
1,Cc1cccc(NC2=C/C(=N/S(=O)(=O)c3cccs3)c3ccccc3C2=O)c1,63.9% (active)
2,COc1ccc(S(=O)(=O)Nc2cc(SCC(=O)O)c(O)c3ccccc23)cc1,98.3% (active)
3,Cc1ccc(OC(F)F)c(NC(=O)Nc2cccc(C(F)(F)F)c2)c1,8.9%
4,O=C(NNC(=S)NC(=O)c1cccc([N+](=O)[O-])c1)c1ccc(Br)cc1,-11.7%
5,Cc1nc2ccc(NS(=O)(=O)c3c(C)c(C)cc(C)c3C)cc2s1,61.8% (active)
6,Oc1c(CN2CCc3ccccc3C2)cc(Cl)c2cccnc12,101% (active)
7,Cc1ccccc1S(=O)(=O)Cc1ccc(C(=O)N2CCN(c3cccc(C)c3C)CC2)o1,-33.6%
8,O=C(/C=C/c1ccc2c(c1)OCO2)Nc1nc(-c2ccccc2)cs1,103% (active)
9,O=C(N/N=C/c1cc(Cl)c(O)c(Cl)c1)c1cc2c(ccc3ccccc32)o1,42.9%
10,CC1CCN(S(=O)(=O)c2nnc(NC(=O)c3cccc(Cl)c3)s2)CC1,37%
11,Cc1cc(C(=O)CSc2nnc(-c3cccs3)o2)c(C)n1-c1ccccc1,53.4% (active)
12,CC1CCCCC1NC(=O)NC(=O)CCl (stereo not drawn),68.1% (active)
13,COc1cc2ncnc(NCc3ccc(C)cc3)c2cc1OC,0.3%
14,COc1cc(NC(=O)COc2cc(O)c3c(c2)OC(C)(C)CC3=O)cc(OC)c1OC,64.6% (active)
15,COc1ccccc1C(=O)NCc1ccc(-c2nc3ccccc3s2)cc1,14.3%
16,Cc1conc1NC(c1cccs1)c1ccc2cccnc2c1O (stereo not drawn),14.1%
17,COc1ccc(-c2nnc(NC(=O)c3ccc(S(=O)(=O)N4CCc5ccccc5C4)cc3)o2)cc1,34.1%
18,c1ccc(N2CCN(c3ncnc4sc5c(c34)CCC5)CC2)cc1,57.1% (active)
19,Cc1cc(C)c(S(=O)(=O)/N=C2\C=C(NS(=O)(=O)c3ccccc3)C(=O)c3ccccc32)c(C)c1,94.9% (active)
20,O=C(CCCc1nc(-c2ccc(Cl)cc2)no1)NC1CCCCC1,28.3%
21,CC1=C(C(=O)OCc2ccc3c(c2)OCO3)C(c2ccc(O)c([N+](=O)[O-])c2)NC(=O)N1 (stereo not drawn),58% (active)
22,C[C@@H](C(=O)NCc1ccccn1)[C@H]1C[C@]1(C)[C@H](NC(=O)OCc1ccccc1)c1ccccc1,-9%
23,CC(=O)NC(c1cccc([N+](=O)[O-])c1)c1ccc2cccnc2c1O (stereo not drawn),70.9% (active)
24,Oc1cc2c(cc1C(c1ccc(Cl)c(Cl)c1)N1CCCC1)OCO2 (stereo not drawn),-22.5%

row,Compound,inhibition
1,COc1ccc(S(=O)(=O)NCC2CCCN(Cc3cccnc3)C2)cc1 (stereo not drawn),-9.5%
2,Cc1ccc(Cl)c(NC(=O)COC(=O)c2ccccc2C(=O)c2ccc(Cl)c([N+](=O)[O-])c2)c1Cl,84.2% (active)
3,O=C1C=C(N2CCOCC2)c2ccccc2C1=O,23.7%
4,Cc1ccc(NS(=O)(=O)c2cc(NC(=O)c3ccc4c(c3)NC(=O)CS4)ccc2Cl)c(C)c1,-2.2%
5,COCCOC(=O)c1[nH]c2c(c1C)C(=O)CC(c1cc(OC)c(OC)c(OC)c1)C2 (stereo not drawn),58.3% (active)
6,CCCCn1c(SCC(=O)N2CCN(c3ccccc3)CC2)nc2ccsc2c1=O,28.9%
7,O=C(Nc1cccc(C(=O)O)c1)Nc1ccccc1Cl,-17.8%
8,O=C(c1nnsc1S(=O)(=O)c1ccc(Cl)cc1)N1CCOCC1,52% (active)
9,CC1=CC(=O)C=C(C)C1=NOS(=O)(=O)c1ccccc1,48.1%
10,O=C(CN1CCCC1)N/N=C/c1c(O)ccc2ccccc12,87.6% (active)
11,CN(C)S(=O)(=O)c1cccc(CSCc2cccc(S(=O)(=O)N(C)C)c2)c1,42.8%
12,Cc1ccc(OCC(=O)c2cc(C)n(Cc3ccco3)c2C)c([N+](=O)[O-])n1,65.1% (active)
13,O=C(Nc1cccc(S(=O)(=O)N2CCCCC2)c1)Nc1ccc(Cl)cc1Cl,-29.7%
14,Cc1ccc(N(Cc2cc(=O)[nH]c3ccccc23)C(=O)CCl)c(C)c1,100% (active)
15,CCCCn1c(SCC(=O)Nc2nnc(CC)s2)nc2c1c(=O)n(C)c(=O)n2C,51.6% (active)
16,CN1CCN(Cc2nc(Cc3cccc(F)c3)no2)CC1c1ccccc1 (stereo not drawn),3.2%
17,Nc1ccc(C(=O)OCC(=O)N2CCc3ccccc3C2)cc1[N+](=O)[O-],31.9%
18,CCOC(=O)c1sc(NC(=O)c2cc(-c3ccccc3C)nc3ccccc23)c(C#N)c1C,92.5% (active)
19,CCC(C)Cn1c(O)cc2nn(-c3nc4ccccc4s3)c(=O)c-2c1C (stereo not drawn),77.4% (active)
20,CCC(C)(C)c1ccc(OCCCC[n+]2cccc(C)c2C)c(C(C)(C)CC)c1,18.8%
21,COc1ccc(C(=O)c2ccccc2)c2c(O)ccc(C(=O)c3ccccc3)c12,53.3% (active)
